Assay results published in PubChem BioAssay.
Unmarked numbers belong to inactive results. Activity calls are given as the source filed them.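 Rule for the calls: active = inhibition at or above 50% relative to wild type and mutant plate controls; inactive = inhibition below 50%.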

Experiment: loss of swimming-algae plug formation – whole organism, Chlamydomonas reinhardtii, WT vs cilia-less mutant, absorbance, 96-well, primary screen (AID 463189);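 note: 0% = wild type cc124 cells in DMSO and 100% = ciliumless bld1 mutant cells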
Settings: Chlamydomonas reinhardtii gravitaxis, OD600 absorbance, 2 days; at 10 µM; stronger effect = higher value

| Compound | inhibition |
| --- | --- |
| Cc1nc(SCC(=O)c2ccccc2)c(C#N)c(-c2ccco2)c1C(=O)NCc1ccco1 | 10.9% |
| CC(=O)C(=[N+]=[N-])C(=O)NCc1ccccc1 | 24.1% |
| CNC(=O)c1ncnnc1N(C)C(=O)NCc1ccccc1 | 9.13% |
| CCCCNC(=O)c1c(N)n(/N=C/c2cccnc2)c2nc3ccccc3nc12 | 29% |
| Cc1ccnc(N2CCN(c3c4c(c(C#N)c5nc6ccccc6n35)CCC4)CC2)c1 | -3.36% |
| CC(C)Cc1[nH]c(=O)c(C#N)c2c1CCCC2 | 16.6% |
| CCOC(=O)c1c(C)n(C)c2ccc(OC)c(NC(=O)CN3CCCCC3)c12 | -10.1% |
| CSc1nc(N)nc(SCC(=O)OC(C)C)c1C#N | 72.2% (active) |
| CC(=O)N/C(=N/c1nc(C)cc(C)n1)Nc1ccc(NC(C)=O)cc1 | 1.67% |
| Cc1ccccc1OCC(O)Cn1c(N2CCN(c3ccccc3)CC2)nc2c1c(=O)[nH]c(=O)n2C (stereo unspecified) | 22.7% |
| CCCOc1ccc(Cc2nn[nH]n2)cc1 | -6.39% |
| CC1CN(C2CCN(C(=O)c3ccccc3Cl)CC2)CC(C)O1 (stereo unspecified) | 0.742% |
| CCOc1nnnc2c1sc1nc(N3CCOCC3)c3c(c12)CC(C)(C)OC3 | -7.31% |
| CCN(CC)CCNc1nc2c(c(=O)[nH]c(=O)n2C)n1CCOc1ccccc1 | 0.39% |
| NC(=O)CSc1c[nH]c2ccccc12 | 31.3% |
| C=CCn1c(-c2ccccc2)n[nH]c1=S | 5.46% |
